# In the supplement of paper PMC8183993:
# Structures can show the parent of a compound that is named as a salt. ± gives the standard deviation of the averaged measurements. In all, about 3,100 compounds were measured (“mean cytoplasmic OPP incorporation (global translation) relative to DMSO”: median about 100, lowest 2% from about 56 on). The entries come from a sample that favours the lowest values as a whole.
# System: U2OS
# Test: mean cytoplasmic OPP incorporation (global translation) relative to DMSO (% of DMSO); higher = more protein synthesis
# Conditions: 10 µM; 24 h
# Procedure: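 Primary image-based screen in U2OS cells: compounds at 10 uM for 24 h, then a 1 h o-propargyl-puromycin (OPP) pulse, click labelling, and high-throughput microscopy. Mean cytoplasmic OPP intensity and nuclei count were normalised to DMSO wells within each plate (DMSO = 100) and averaged over triplicate plates.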
row,SMILES,mean cytoplasmic OPP incorporation
1,Cc1ccc(NC(=O)C(C)C)cc1C1CCN(Cc2ccc(Oc3ccc(F)c(F)c3)cc2)CC1,108
2,CC[C@H](C)[C@H](N)C1=N[C@H](C(=O)N[C@@H](CC(C)C)C(=O)N[C@H](CCC(=O)[O-])C(=O)N[C@H](C(=O)N[C@H]2CCCCNC(=O)[C@H](CC(N)=O)NC(=O)[C@@H](CC(=O)[O-])NC(=O)[C@H](Cc3cnc[nH]3)NC(=O)[C@@H](Cc3ccccc3)NC(=O)[C@H]([C@@H](C)CC)NC(=O)[C@@H](CCCN)NC2=O)[C@@H](C)CC)CS1.[Zn+2] [Bacitracin zinc],107
3,CCCC(CCC)C(=O)NO [Valproic acid hydroxamate],110
4,COc1cc(OC)c(NC(=O)Nc2cc(C)on2)cc1Cl,103
5,Cc1cnc(NC(=O)Nc2cc(Br)c(C)cc2OC[C@@H]2CNCCO2)cn1,45.6
6,CCOc1ccccc1OCC1CNCCO1 (stereo not given) [Viloxazine hydrochloride],87.8
7,CC(=O)OCCN1C(=O)c2c(C)nc3ccc(S(=O)(=O)N4CCOCC4)cc3c2C1=O [Ivachtin],105
8,CCOC(=O)C1=CN(Cc2ccccc2)C=C(C(=O)OCC)C1c1ccccc1,99.2
9,Nc1ncn(C2CC(O)C(CO)O2)c(=O)n1 (stereo not given) [5-Aza-2-deoxycytidine],94.5
10,"CCCn1c(=O)c2[nH]c(-c3ccccc3)nc2n(CCC)c1=O [1,3-Dipropyl-8-phenylxanthine]",99.1
11,CCCn1c(=O)c(C)cn2nc(N)nc12,104
12,CCCC[C@@H](C=O)NC(=O)OC(C)(C)C,101
13,CC1=C(/C=C/C(C)=C/C=C/C(C)=C/C(=O)O)C(C)(C)CCC1O (stereo not given) [4-Hydroxyretinoic acid],101
14,COC(=O)[C@]12CCC(C)(C)C[C@H]1[C@H]1C(=O)C=C3[C@@]4(C)C=C(C#N)C(=O)C(C)(C)[C@@H]4CC[C@@]3(C)[C@]1(C)CC2 [Bardoxolone Methyl],25.6
15,"N[C@@H](Cc1cc(I)c(Oc2ccc(O)cc2)c(I)c1)C(=O)O [3,5-Diiodo-L-thyronine]",103
16,CCN(CC)Cc1ccc2cc(COC(=O)Nc3ccc(C(=O)NO)cc3)ccc2c1 [ITF2357 (Givinostat)],104
17,CC(=O)Nc1ccccc1 [Acetanilide (Antifebrin)],102
18,CC(C)[C@H](C(=O)Nc1ccc(C(=O)NO)cc1)c1ccccc1,53
19,COc1ccc(CN2C(=O)C(=O)c3cc(OC(F)(F)F)ccc32)cc1,102
20,CC(C)Oc1ccc2c(=O)c3cc(C(=O)O)ccc3oc2c1,102
21,O=[N+]([O-])c1ccccc1S(=O)(=O)NCC1CCC(CNCC2CCc3ccccc3C2)CC1 (stereo not given) [NTNCB hydrochloride],114
22,CC(C)NCCN(C(C)C)S(=O)(=O)c1ccc(Cl)cc1Cl,95.9
23,C[N+](C)([O-])CCNc1ccc(NCC[N+](C)(C)[O-])c2c1C(=O)c1c(O)ccc(O)c1C2=O [Banoxantrone dihydrochloride],87.9
24,O=C1c2ccccc2C(=O)c2c(NCCc3ccc(O)cc3)ccc(NCCc3ccc(O)cc3)c21,120
25,O=C1c2c(O)ccc(O)c2C(=O)c2c(NCCNCCO)ccc(NCCNCCO)c21 [Mitoxantrone dihydrochloride],20.9

row,SMILES,mean cytoplasmic OPP incorporation
1,CC(C)SC(=N)N [S-Isopropylisothiourea hydrobromide],102
2,CCCS(=O)(=O)c1nc(NC2CC2)cc(-c2ccc3c(ccn3C3CC(C)(C)NC(C)(C)C3)c2)n1,21.1
3,C=C1C(=O)O[C@@H](CCC)[C@@H]1C(=O)O [Butyrolactone 3],100
4,C[C@H](NC(=O)[C@@H]1CCCN1C(=O)[C@@H]1CCCN1C(=O)[C@@H](O)[C@H](N)Cc1ccccc1)C(N)=O [Apstatin],101
5,"C[C@H](NC(=O)/C(C#N)=C/c1ccc(O)c(O)c1)c1ccccc1 [Tyrphostin B44, (+) enantiomer]",96
6,C[C@H](NC(=O)/C(C#N)=C/c1cccc(Br)n1)c1ccccc1,56.2 ± 5.9
7,CCC[C@H](NC(=O)/C(C#N)=C/c1cccc(Br)n1)c1ccccc1,27.2
8,O=C(c1ccc(Cl)cc1Cl)n1nnc2ccccc21,111
9,CCCc1cc(C)[nH]c(=O)c1CNC(=O)c1cc(-c2ccnc(N3CCN(C)CC3)c2)cc2c1cnn2C(C)C,112
10,CC(=O)NCCc1c(Cc2ccccc2)[nH]c2ccccc12 [Luzindole],103
11,O=C(/C=C/c1cccc(S(=O)(=O)Nc2ccccc2)c1)NO [Belinostat (PXD101)],65.5
12,Cc1[nH]c2ccccc2c1CCNCc1ccc(/C=C/C(=O)NO)cc1 [Panobinostat],51.6
13,CCCCCCCCCCCCCCCC(=O)C1=C(O)[C@@H](CO)OC1=O,104
14,N[C@H](C(=O)O)[C@H](OCc1ccccc1)C(=O)O (racemic),103
15,CCS(=O)(=O)c1cccc(-c2cc(C(=O)NC3CCN(C)CC3)c(C)c3[nH]c4ncc(C)cc4c23)c1,46.8
16,COc1cc(C(=O)NC(=S)Nc2cccc(NC(=O)c3ccccc3)c2)cc(OC)c1OC,117
17,CN(C)c1nc(N)c(C(=O)Nc2cccnc2)nc1Cl [ACDPP hydrochloride],97.2
18,CN1CCC(c2c(O)cc(O)c3c(=O)cc(-c4ccccc4Cl)oc23)C(O)C1 (stereo not given) [Flavopiridol (Alvocidib) HCl],58.4
19,Cc1cc2c(cc1C1(c3ccc(C(=O)O)cn3)CC1)C(C)(C)CCC2(C)C,109
20,COc1cc(NC(C)CCCN)c2ncccc2c1 (stereo not given) [Primaquine diphosphate],36.1
21,C/C(=N\NC(=O)C1C(=O)NCC1c1ccccc1)c1cccc(Br)c1 (stereo not given),102
22,O=C(O)c1cc(O)ccc1O [Gentisic acid],101
23,CC(=O)N[C@@H](CSCC=C(C)CCC=C(C)CCC=C(C)C)C(=O)O [Acetyl-S-farnesyl-L-cysteine],123
24,OCC1OC(n2cnc3c(NC4CCCC4)nc(Cl)nc32)C(O)C1O (stereo not given) [2-Chloro-N6-cyclopentyladenosine],116
25,CCCCCS(=O)(=O)CCCCCCCCCCn1c(-c2ccc(O)cc2)c(C)c2cc(O)ccc21,104
